Results: the supplement of paper PMC6555819

Tests used:
Assay in all cases: PBM binding z-score (relative to random genomic background probes); higher = stronger binding; sequences stand for … in GC…GCGATTGACAGCGTAGAATGAAGG
[1] = test system: RARb homodimer (NR concentration 270 nM)
Procedure, shortened: (§1)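 The probes on custom Agilent 4×180K protein-binding microarrays were double-stranded, with 34-nt variable regions bearing direct-repeat seeds, single-nucleotide variants, half-site ablations and random human genomic background sequences. Incubation lasted 1 h with ligand-free nuclear receptor dimers in PBS pH 7.4, 2% milk, 0.02% Triton X-100, 1 mM DTT, 0.2 mg/mL BSA and 0.4 mg/ml salmon testes DNA. Antibodies against each partner (one per run) detected bound dimers, and fluorescence scans were regression-normalized. Binding z-scores take the random background probes as reference.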

[2] = test system: RARg:RXRa (NR concentration 270 nM, RXRa partner concentration 90 nM)
Procedure, shortened: as §1

[3] = test system: RARg homodimer (NR concentration 270 nM)
Procedure, shortened: as §1

[4] = test system: RXRa DBDmut IVT, anti-RXR (DBD mutation: RXRa K156A/R161A, NR concentration 90 nM)
Procedure, shortened: as §1

[5] = test system: RXRa homodimer (NR concentration 180 nM)
Procedure, shortened: as §1

[6] = test system: THRa:RXRa (NR concentration 90 nM, RXRa partner concentration 90 nM)
Procedure, shortened: as §1

[7] = test system: THRa homodimer (NR concentration 90 nM)
Procedure, shortened: as §1

[8] = test system: VDR homodimer (NR concentration 270 nM)
Procedure, shortened: as §1

Sequence	PBM binding z-score [1]	PBM binding z-score [2]	PBM binding z-score [3]	PBM binding z-score [4]	PBM binding z-score [5]	PBM binding z-score [6]	PBM binding z-score [7]	PBM binding z-score [8]
CCGACTGGGGCAGAAAGGTTACCCTACCATCCGG	2.2	1.35	0.99	-0.847	1.43	1.07	-0.0158	-0.359
CGTCAAAGTTCAGGGTAACGTAACAGAAAGCAGC	3.13	4.04	4.74	3.74	2.91	2.14	0.495	2.51
CAAACTAGGTCACCAGAAGGTCAAAGTCCGCATG	5.5	8.08	7.22	2.32	6.38	4.35	2.59	3.71
ATCTCTAGGCAACCAAGTTCAGTGAATGCCGAAC	1.25	0.473	0.591	0.688	0.505	0.9	-0.255	2.3
CGAACTAGGTCAAGGACACTGAATCTCCGCACGC	3.08	3.94	4.67	1.55	2.66	3.49	3.04	0.782
TCAGAAAGGTGAAGGTAACTCAGGTACGCAGTCG	2.08	2.32	2.52	1.64	2.41	2.01	0.472	0.477
GCTGCTAGGTCAACTGATGGACAGCTAAAGCTCG	3.12	4.45	5.36	1.28	2.94	2.72	0.89	-0.122
CAAACTAGGTCAAGAGGTCAAAGACCGCTTCCCG	5.76	8.18	7.8	2.18	8.47	4.39	2.18	3.76
GATACAGGGTCAGATAGAGGCCAGAGTATGGAAA	3.28	6.34	4.42	1.75	4.42	3.16	0.893	1.42
CCGACTGGGGCAGAAAGTTTACCATACCATCCGG	0.899	-0.0805	0.478	-0.44	-0.178	-0.72	-0.708	0.157
TGAATAAGGTTATAAGATCAGGGAACGTTGCAAA	0.682	1.59	1.14	0.444	1.89	1.79	0.426	0.135
CACACTAGGTCACCGGAAGGTCAAAGTCCGCATG	5.83	8.21	7.39	2.24	6.53	4.79	3.54	3.61
CCTACTGGGCCAAAAAGGTTATTGATGCCGATAA	1.36	0.788	0.644	-0.387	1.03	0.617	-0.462	0.00157
CCTTACCGGTCACGAGGTTATAGCACGACGAGCG	3.08	4.01	3.68	0.188	2.62	2.37	1.43	1.34
ACTTACGTGTCAACGAGGTTATAGCACGCGTATA	1.17	1.44	1.18	0.532	1.38	1.99	0.476	0.875
CAAACTAGGTCACAAAGGTCAAAGTCCGTGCGTA	5.75	7.55	8.33	3.46	8.41	4.52	2.58	6.7
CCTACTGAGCCACGAAAGGTCATTGATTCAGTGA	4.59	4.56	4.22	1.03	5.47	3.41	1.23	2.9
TCGAGTAGGGTAGGGGCATTCAGAATGGCGTCGA	0.89	-0.0257	-0.315	0.328	0.411	0.763	0.794	0.663
ATCTCTAGGTAAAGATATTTCAGTGAATGCAAAT	-0.275	0.202	0.289	-0.0383	0.125	0.524	0.252	-0.0481
TGAATGAGGTTAAAGATCAGGGAACGTGGCGTCG	0.677	2.23	1.12	1.61	3.81	2.5	0.44	0.484
GCTCGGAGGACAAGGTCGGAGCTTTGTCCGTAGA	0.998	0.842	1.11	-0.395	0.103	1.37	0.277	-0.608
ATCGAAAGGTCGTGAGGTGGGTATACAGAAAGGC	2.93	4.59	3.86	1.52	5.16	2.6	0.377	1.38
AGGACGAGGGCAATGAGTTGATAGCACGGGTGGC	1.44	1.21	1.88	2.22	0.924	1.08	0.181	3.41
ACTATTAGTTGACTTATGGCAACCGATACGACGC	0.102	0.814	0.872	0.726	0.823	0.347	-0.0591	0.143
CGAACGAGGGCATGAGTTGATAGCAAATGCCGAT	0.843	1.54	2	2.58	1.17	1.48	-0.132	2.02
TAGCGTAGGTCATGCGGGCCAGTATAGTGTCGGC	2.91	4.14	4.63	0.594	3.78	2.27	-0.424	0.141
TCTAGCAGGCCAGAGGGTGACTCAAGAGGTACGG	0.225	0.176	-0.109	-0.237	0.486	-0.0515	-0.795	-0.534
CTCGAAAGGTTGTGCTCAGGTGAGTATACCAAAC	0.954	1.31	0.452	0.56	0.825	2.84	0.886	0.0434
